From PubChem
Rows were chosen to be rich in hits. Some 6.1% of all compounds tested hit in one or more screens of this group.
ERG Ets-DNA blk – qHTS for Small Molecule Inhibitors of the ERG Ets/DNA interaction; fluorescence polarization, His-ERG Ets domain / labelled DNA; Potency, µM (doses to about 76.9 µM), usual class: inhibitors; 370,000 tested, 0.028% active; active = well fitted inhibition curve with a large enough effect in the polarisation, with a control signal flat; inconclusive = small, poorly fitted or top-dose-only effect, or effect the other way, or a change in a side signal; inactive = no such curve, though single readings can be large or run the other way; the % refers to the polarisation;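 also: polarization taken with two DNA probes labelled with fluorescein and Texas red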
Target sequence (P11308 whole entry, looked up, the tested form may be a part): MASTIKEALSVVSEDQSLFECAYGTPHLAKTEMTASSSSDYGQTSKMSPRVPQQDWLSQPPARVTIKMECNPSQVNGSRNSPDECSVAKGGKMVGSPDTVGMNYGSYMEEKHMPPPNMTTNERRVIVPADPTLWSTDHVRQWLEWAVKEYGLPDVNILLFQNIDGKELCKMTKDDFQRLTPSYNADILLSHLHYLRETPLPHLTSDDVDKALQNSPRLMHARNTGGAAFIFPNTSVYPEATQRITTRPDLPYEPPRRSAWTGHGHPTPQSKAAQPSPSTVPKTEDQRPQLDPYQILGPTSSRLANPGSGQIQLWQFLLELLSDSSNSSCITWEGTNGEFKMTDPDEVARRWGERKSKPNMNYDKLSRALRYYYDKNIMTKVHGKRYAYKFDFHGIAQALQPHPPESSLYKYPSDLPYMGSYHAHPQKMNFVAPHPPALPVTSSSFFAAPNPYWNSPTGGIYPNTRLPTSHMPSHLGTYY
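His-tagged ERG Ets domain (1 uM in the protein solution; 300mM KCl, 50mM Tris-HCl, 1mM EDTA, 1mM DTT, pH 7.5) received compound, then a probe mix of 5 nM fluorescein-DNA and 100nM Texas-615-DNA. Fluorescence polarization was read for both dyes.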
D1 antag – Antagonist of Human D 1 Dopamine Receptor: qHTS; D(1A) dopamine receptor (Homo sapiens), P21728; activity change, negative = inhibition, % at 10 µM; HEK293 TREx D1 cells, calcium flux, dopamine EC80; active compounds read low; 360,000 tested, 3.2% active; in the data active = activity change below about -30%
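Tetracycline-induced HEK293 T-REx cells with force-coupled D1 receptor were loaded with a no-wash calcium dye. Compound was added after a 10 s baseline and read kinetically for 180 s; EC80 dopamine was then added and calcium flux followed another 180 s.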
D1 agonist – Allosteric Agonists of the Human D1 Dopamine Receptor: qHTS | 360,000 tested, 1% active | activation, % at 2 µM | HEK293 T-REx D1 cells, calcium flux, agonist mode | D(1A) dopamine receptor (Homo sapiens), P21728; in the data active = activation above about 30%
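Inducible HEK293 T-REx D1 cells, force-coupled to calcium signalling, were plated at 4000 cells/well with tetracycline and held overnight at 30 C. After no-wash calcium dye loading, compound-evoked calcium rise over 180 s flagged agonists.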
D1 potentiator – Potentiators of Human D1 Dopamine Receptor: qHTS; D(1A) dopamine receptor (Homo sapiens), P21728; HEK293 TREx D1 cells, calcium flux, dopamine EC20 potentiation; potentiation, % at 10 µM; 360,000 tested, 0.036% active; in the data active = potentiation above about 30%
D3 antag – qHTS of D3 Dopamine Receptor Antagonist: qHTS; D(3) dopamine receptor (Homo sapiens), P35462; D3R cells, DiscoveRx beta-arrestin luminescence, antagonist mode; active compounds read low; max response, negative = inhibition, %; 360,000 tested, 2.5% active; AID 652054, 2013; in the data active = max response below about -50%; inconclusive = no clear call, values can overlap the other calls
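Cells plated overnight at 1500 cells/well, then exposed to library compounds with dopamine controls for 90 minutes at 37 degrees C. DiscoveRx reagent added for 30–60 minutes at room temperature; luminescence read, quantitative HTS format.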
DRD3 agonist – qHTS of D3 Dopamine Receptor Agonist: qHTS | 410,000 tested, 0.58% active | max activation, % | D3R DiscoveRx beta-arrestin cells, luminescence, 90 min | AID 652048, 2013; in the data active = max activation above about 30%
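Agonist mode: compounds and dopamine controls were applied to plated cells for 90 min at 37 degrees C after an overnight attachment at 1500 cells/well. Luminescent read-out followed 30 - 60 minutes at room temperature with DiscoveRx detection reagent.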
Numbers stand for hits; i = inactive; ? = inconclusive; nt = no result given; ! = not confirmed by another sample.

SMILES	ERG Ets-DNA blk	D1 antag	D1 agonist	D1 potentiator	D3 antag	DRD3 agonist
Cc1ccc(CNC(=O)c2cccc3c2C(=O)c2ccc(N4CCOCC4)cc2S3(=O)=O)cc1	i	nt	49	i	i	i
Cc1ccc(NC(=O)c2cc3c(=O)n(Cc4ccco4)ccc3nc2C)cc1C	i	i	i	i	nt	65
CCOC(=O)c1sc2ccccc2c1OC(=O)c1ccc(C)cc1	i	i	i	i	i	35
Cc1ccccc1OCC(O)Cn1c(=N)n(CCN2CCCCC2)c2ccccc21 (stereo unspecified)	i	i	i	i	nt	i
CCOC(=O)[C@@H]1[C@H]2COc3ccc(Br)cc3[C@H]2N2C(=O)N(c3ccc(OC)cc3)C(=O)[C@]12C	i	nt	nt	nt	-62	i
O=S1(=O)CCO[C@H]2Cc3ccccc3[C@H]2N1Cc1ccccc1Br	i	i	i	i	i	i
CSc1cccc(CN2CCC(CCC(=O)NC3CC3)CC2)c1	i	-49.5	i	i	?	i
CCOC(=O)Nc1sc(C)nc1-c1ccccc1	i	-49	i	i	i	i
O=C(COCc1cc(-c2ccc(F)cc2)on1)Nc1cc(Cl)ccc1O	i	-37	i	i	nt	i
CCOC(=O)c1cnc(Nc2nc3ccccc3o2)nc1CN1CCN(C)CC1	i	-56	i	i	i	i
Cc1ccc(NC(=O)CCN2CCC(C)CC2)cc1	i	i	i	i	-62.0	i
CN(c1ccc(C(=O)Nc2ccc3c(c2)OCO3)cc1)S(C)(=O)=O	i	i	i	i	i	i
O=C1NN(c2ccccc2)C(=O)/C1=C\c1coc2ccc(O)cc2c1=O	i	-70	i	i	i	i
Cc1ccc2nc(Cc3ccc(N)cc3)oc2c1	i	-31	i	i	i	i
CCN1CCc2c(C#N)c(N3CCOCC3)nc(N3CCOCC3)c2C1	i	i	i	i	i	i
CCn1c(=O)n(CC(=O)N(C)Cc2ccccc2)c(=O)c2ccccc21	i	i	i	i	i	i
O=c1nc(-c2ccccc2)c2cc(Br)ccc2[nH]1	i	i	i	i	i	i
CC(=O)Nc1cc(C(=O)N2CCCC2)ccc1Sc1ccc(Cl)cc1	i	i	i	i	i	63.1
CCCCN1CCCC1CNC(=O)c1cc(C#N)c2ccccc2c1OC (stereo unspecified)	nt	-41	i	i	nt	nt
C=CCn1c(C(C)NC(=O)C(C)(C)C)nc2ccccc21 (stereo unspecified)	nt	i	i	i	-52	i
O=c1c2c3c(sc2n(CCN2CCCCC2)c(=O)n1Cc1ccco1)CCCCC3	i	i	i	i	-93	i
Cc1ccc(S(=O)(=O)N2CCc3cc(C(=O)NCCc4ccccc4)ccc32)cc1	i	i	i	i	nt	64
CCN(CC)C(=O)c1cccc(-c2csc(C(O)c3ccco3)n2)c1 (stereo unspecified)	nt	nt	nt	nt	i	i
COc1ccccc1-c1nc(C(=O)NCC2CCCO2)cc2c1[nH]c1ccccc12 (stereo unspecified)	i	i	i	i	i	i
Cc1ccc(NC(=O)C(NC2CCCc3ccccc32)c2ccccc2)cc1Cl (stereo unspecified)	i	i	i	i	i	i
SMILES	ERG Ets-DNA blk	D1 antag	D1 agonist	D1 potentiator	D3 antag	DRD3 agonist
CSc1ccc(S(=O)(=O)Nc2ccccc2C(=O)N2CCOCC2)cc1	i	i	i	i	i	i
CCOc1ccc(NS(=O)(=O)c2c(C)nc3sccn3c2=O)cc1	i	-34	i	i	i	i
O=C(OCCOc1cccc(Cl)c1)c1ccc(F)c(S(=O)(=O)N2CCOCC2)c1	i	i	i	i	i	i
CCN1CCC(N(Cc2ccc3c(c2)OCO3)C(=O)Nc2cc(Cl)ccc2C(=O)OC)CC1	i	i	48.7	i	nt	i
Cc1c(CN2CCC(C(=O)Nc3cccc(-c4cccc(Cl)c4)c3)CC2)cnn1C	i	i	i	i	i	i
CC(=O)c1cccc(NC(=O)NCc2ccc3c(c2)OCO3)c1	i	i	i	i	i	i
CC(C)(C)C(=O)COC(=O)c1cc2ccccc2cc1O	i	i	i	i	i	i
O=C(CN(c1cccc(C(F)(F)F)c1)S(=O)(=O)c1ccc(Cl)c([N+](=O)[O-])c1)NCc1ccccc1	i	-31	i	i	i	i
O=C(NCC1CC1)c1csc(COCCO)n1	nt	nt	nt	nt	i	i
COc1ccc(C(CCNCc2ccccc2)c2ccc(F)cc2)cc1 (stereo unspecified)	i	i	i	i	i	i
CN1CCN(C(=O)Nc2cccc(Cl)c2)c2cccnc21	i	i	46.5	i	nt	i
N#C/C(=C(/O)c1ccc(Br)s1)c1nc2ccccc2[nH]1	i	-44.7	i	i	i	i
COc1ccccc1N1CCN(C(=O)Cc2c(C(=O)O)c(C)cn2C)CC1	i	i	i	i	nt	i
COc1cccc(N(C(=O)c2snc(C(N)=O)c2N)C(C(=O)NCC2CCCO2)c2ccc(F)cc2)c1 (stereo unspecified)	i	i	i	nt	i	i
CCOC(=O)c1c(C)[nH]c(C(=O)N2CCN(C(=O)OCC)CC2)c1C	i	i	i	i	i	i
C/C(=N\NS(=O)(=O)c1ccc(C)c([N+](=O)[O-])c1)c1cc2ccccc2o1	i	i	i	i	-70.3	i
Cc1cccc(N2CCN(C(=O)CSc3nc4ccccc4nc3N3CC(C)OC(C)C3)CC2)c1C (stereo unspecified)	i	i	i	i	i	76
CCN(C(=O)COc1cccc(-n2cnnn2)c1)C1CCS(=O)(=O)C1 (stereo unspecified)	i	nt	nt	nt	i	i
COc1ccccc1NC(=O)COC(=O)c1cnc(C)cn1	i	i	i	i	i	i
O=C(CCN1CCN(c2ccccc2)CC1)NNC(=O)Cc1ccc(Br)cc1	i	-38.9	i	i	?	i
O=C(/C=C/c1cccs1)NCc1ccc2c(c1)OCO2	i	i	i	i	i	i
Cc1cc(/C=N/N2CCN(C)CC2)c(C)n1-c1ccccc1F	i	i	i	i	-71	i
